Test results as given in PubChem BioAssay (Tox21).
Results filed as inconclusive are left out. Entries that show only a call come without a potency. Values without a mark were called inactive. Calls of active or inactive are those of the source. Unless noted, calls come from the whole dose curve; as a rule, active = well fitted curve in the direction sought with a large enough effect in the repeat runs; inconclusive = weak or mixed curves; inactive = no such curve, though single readings can be large; an effect the other way counts as inactive or inconclusive.

Experiments:
[1] = qHTS assay to identify small molecule antagonists of the retinoid acid receptor (RAR) signaling pathway - cell viability counter screen (AID 1159551); conditions: C3RL4 cells viability, ATP luminescence (CellTiter-Glo), 6 h; series mostly up to 92.4 µM; note: nearly all actives have a fitted effect of over 35% in size
Procedure, shortened: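 Cytotoxicity counter screen: ATP content quantified by CellTiter-Glo luminescence in C3RL4 cells treated 6 hr at 37 C with compound and retinol (1 uM final). Cells plated at 1,000/well and cultured overnight before dosing.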

[2] = qHTS assay to identify small molecule antagonists of the retinoic acid receptor (RAR) signaling pathway (AID 1159552; note: nearly all actives have a fitted effect of over 50% in size; note: potency is the fitted concentration of half-maximal effect); conditions: C3RL4 RARE luciferase reporter, retinol-stimulated, 6 h; series mostly up to 92.4 µM
Procedure, shortened: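 Cells of the C3RL4 line were seeded, incubated overnight, then dosed with compounds in DMSO followed immediately by retinol (1 uM final). Six hours later luciferase detection reagent went in; signal was measured after 30 min at RT.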

[3] = qHTS assay to identify small molecule agonists of the retinoic acid receptor (RAR) signaling pathway (AID 1159553); conditions: C3RL4 RARE luciferase reporter, agonist, 6 h; activation: at 73.3 µM (top of the series) unless noted; note: potency is the fitted concentration of half-maximal effect
Procedure, shortened: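 Luminescence was measured 30 min after luciferase reagent addition at room temperature. Before that, C3RL4 reporter cells (1,000 per well, plated overnight) were treated with compound for 6 hr at 37 C and 5% CO2.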

[4] = qHTS assay to identify small molecule agonists of the RXR signaling pathway - cell viability counter screen (AID 1159529); conditions: RXR-alpha-bla HEK293T viability, CellTiter-Glo, 16 h; series mostly up to 76.8 µM; note: nearly all actives have a fitted effect of over 50% in size; note: potency is the fitted concentration of half-maximal effect;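 for activity change, negative = cytotoxicity: HEK 293T cells carrying an RXR-alpha UAS beta-lactamase reporter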
Procedure, shortened: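 HEK 293T RXRa-bla cells, 2% CS-FBS; 5 h settle; cpd 16 h 37 C, 5% CO2; CellTiter-Glo 30 min RT, luminescence. Tetraoctyl ammonium bromide as positive control.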

[5] = qHTS assay to identify small molecule antagonists of the estrogen related receptor signaling pathway with the pleiotropic PPARgamma coactivator (PGC) cell viability counter screen (AID 1224822; note: potency is the fitted concentration of half-maximal effect); conditions: ERR/PGC reporter cell line viability counter screen; series mostly up to 46.1 µM
Procedure, shortened: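 Viability counter-screen read by fluorescence intensity after 30 min with CellTiter-Fluor at 37 C; PGC/ERR reporter cells were exposed to compounds for 17.5 h at 37 C following a 6 h preincubation.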

[6] = qHTS assay to identify small molecule antagonists of the estrogen related receptor (ERR) signaling pathway - cell viability counter screen (AID 1224818); conditions: ERR reporter cell line viability counter screen; series mostly up to 46.1 µM;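 note: viability measured after 17.5 h of compound exposure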
Procedure, shortened: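 Cytotoxicity counter screen: fluorescence from CellTiter-Fluor, added after 17.5 h compound exposure at 37 C and read 30 min later. ERR cell line seeded at 2,000 cells/well, preincubated 6 h before dosing.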

[7] = qHTS assay to identify small molecule antagonists of the estrogen related receptor (ERR) signaling pathway (AID 1224819;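 note: luminescence from an ERR-driven luciferase reporter measured with One-Glo reagent; nearly all actives have a fitted effect of over 50% in size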); conditions: ERR reporter cell line, luciferase inhibition; series mostly up to 46.1 µM
Procedure, shortened: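 LOPAC library screened for antagonism as reduced One-Glo luminescence in ERR reporter cells (2,000/well). Compounds were added after 6 h pre-incubation and left 18 h at 37C; reading followed a 30 min room-temperature reagent step.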

[8] = qHTS assay to identify small molecule agonists of the estrogen related receptor (ERR) signaling pathway (AID 1224820); conditions: ERR reporter cell line, luciferase agonist mode; series mostly up to 46.1 µM
Procedure, shortened: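 Luminescence readout (One-Glo, 30 min RT) from NTP-supplied ERR cell line exposed to compounds for 18 h at 37 C. Cells seeded 2,000 per well and pre-incubated 6 h before pin-tool compound transfer.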

[9] = system: estrogen-related receptor alpha (ERRalpha) with PGC-1alpha coactivator, human; experiment: qHTS assay to identify small molecule antagonists of the estrogen related receptor signaling pathway with the pleiotropic PPARgamma coactivator (PGC) (AID 1224821; calls by dose curve;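 note: lower luminescence signal means antagonism of PGC/ERR signalling; nearly all actives have a fitted effect of over 50% in size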); conditions: ERR/PGC reporter cell line, luciferase, antagonist mode; series mostly up to 46.1 µM
Procedure, shortened: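 PGC/ERR reporter cells; 6 h pre-incubation 37 C/5% CO2; pin-tool compound in DMSO, 18 h 37 C; One-Glo added, 30 min RT; luminescence read. qHTS antagonist mode.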

[10] = qHTS assay to identify small molecule agonists of the estrogen related receptor signaling pathway with the pleiotropic PPARgamma coactivator (PGC) (AID 1224823); conditions: ERR/PGC reporter cell line, luciferase agonist mode; series mostly up to 46.1 µM
Procedure, shortened: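 Luminescence readout (One-Glo, 30 min RT) from PGC/ERR cell line treated 18 h at 37 C with pin-tool-delivered DMSO compound solutions; cells plated 6 h before dosing. Quantitative HTS format.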

Which Potency [1] does the source give for Cc1cc(C(C#N)c2ccc(Cl)cc2)c(Cl)cc1NC(=O)c1cc(I)cc(I)c1O (stereo not given) here?
The Potency was “inactive”.

With O=C(O)O as the compound, how does the activity change, negative = cytotoxicity [1] read?
The activity change, negative = cytotoxicity was 2.76% [at 8.39 µM].

And the activity, negative = inhibition [2]?
The activity, negative = inhibition was -54.8% [at 8.39 µM].

For CCCCCCCCCCCCOC(=O)c1ccc(O)cc1, which Potency [1] is on record?
Its Potency is “inactive”.

What does the source list for C=CC(=O)OCCOC(=O)C=C?
Potency [1]: inactive; Potency [2]: inactive; Potency [3]: inactive

Which Potency [1] does the source give for CCO[C@@H]1O[C@H](C(COCc2ccccc2)OCc2ccccc2)[C@H](OCc2ccccc2)[C@H]1O (stereo not given in full) here?
The Potency was “inactive”.

Which Potency [1] does the source give for CCC(=O)OC(=O)CC here?
Its Potency is “inactive”.

And the Potency [2]?
Its Potency is “inactive”.

And the Potency [3]?
Its Potency is “inactive”.

Which results are given for C#C[C@]1(O)CC[C@H]2[C@@H]3[C@H](C)CC4=C(CCC(=O)C4)[C@H]3CC[C@@]21C?
Potency [1]: inactive; Potency [2]: 29.8 µM (active); Potency [3]: inactive

For C[C@@H](O)[C@H](N)C(=O)O, which activity change, negative = cytotoxicity [1] is on record?
The activity change, negative = cytotoxicity was -1.86% [at 19 µM].

What about the activity, negative = inhibition [2] of the same compound?
The activity, negative = inhibition was 42.8% [at 19 µM].

And the Potency [3]?
Its Potency is “inactive”.

With CN(C)Cc1cc(C(C)(C)C)c(O)c(C(C)(C)C)c1 as the compound, how does the Potency [1] read?
Its Potency is “inactive”.

What about the Potency [2] of the same compound?
Its Potency is “inactive”.

And the Potency [3]?
Its Potency is “inactive”.

For Fc1ccc(C(c2ccc(F)cc2)N2CCNCC2)cc1, which Potency [1] is on record?
Its Potency is “inactive”.

With O=[N+]([O-])c1ccc(F)c(Cl)c1 as the compound, how does the Potency [1] read?
Its Potency is “inactive”.

And the Potency [2]?
The Potency was “inactive”.

What about the Potency [3] of the same compound?
Its Potency is “inactive”.

For C=CC(C)(CCC=C(C)C)OC=O (stereo not given), which Potency [1] is on record?
Its Potency is “inactive”.

Which Potency [1] does the source give for CN(C)CCN1CCN(c2cccc(Cl)c2)C1=O here?
The Potency was “inactive”.

Which activity change, negative = cytotoxicity [1] does the source give for O=C(O)CN(CCN(CC(=O)O)CC(=O)O)CC(=O)O here?
The activity change, negative = cytotoxicity was 1.05% [at 3.27 µM].

With CC1=CCC(=C(C)C)CC1 as the compound, how does the Potency [1] read?
The Potency was “inactive”.

Which results are given for ClCCl?
Potency [1]: inactive; Potency [2]: inactive; Potency [3]: inactive

For Clc1nnc(Cl)c2ccccc12, which Potency [1] is on record?
The Potency was “inactive”.

And the Potency [2]?
Its Potency is “inactive”.

And the Potency [3]?
The Potency was “inactive”.

For Clc1ccnc(Cl)n1, which Potency [1] is on record?
The Potency was “inactive”.

And the Potency [2]?
The Potency was “inactive”.

Which Potency [4] does the source give for CC(C)(C)c1ccc(C(O)CCCN2CCC(C(O)(c3ccccc3)c3ccccc3)CC2)cc1 (stereo not given) here?
The Potency was 7.56 µM (active).

And the Potency [2]?
The Potency was “inactive”.

What about the Potency [5] of the same compound?
Its Potency is 22 µM (active).

What does the source list for [Cl][Pt-2]([Cl])([Cl])[Cl]?
Potency [4]: inactive; Potency [3]: inactive

With Cc1nc2n(c(=O)c1CCN1CCC(c3noc4cc(F)ccc34)CC1)CCCC2 as the compound, how does the Potency [1] read?
The Potency was “inactive”.

And the Potency [2]?
Its Potency is “inactive”.

And the Potency [3]?
Its Potency is “inactive”.

With C=CCCC(=O)/C=C/C1C(C)=CCCC1(C)C (stereo not given) as the compound, how does the Potency [1] read?
Its Potency is “inactive”.

And the Potency [2]?
Its Potency is “inactive”.

And the Potency [3]?
The Potency was “inactive”.

For Oc1ccccc1O, which Potency [4] is on record?
Its Potency is “inactive”.

What about the Potency [2] of the same compound?
The Potency was “inactive”.

What about the Potency [3] of the same compound?
The Potency was “inactive”.

And the outcome [6]?
Its outcome is “inactive”.

And the Potency [5]?
Its Potency is “inactive”.

Which results are given for Oc1cc(Cl)cc(Cl)c1Cl?
Potency [4]: inactive; Potency [3]: inactive

With Cc1cc(=O)oc2cc(O)cc(O)c12 as the compound, how does the Potency [4] read?
Its Potency is “inactive”.

What about the Potency [3] of the same compound?
Its Potency is “inactive”.

With CCCCOC(=O)CO as the compound, how does the Potency [1] read?
The Potency was “inactive”.

Which Potency [1] does the source give for COc1cccc2c1C(=O)c1c(O)c3c(c(O)c1C2=O)C[C@@](O)(C(C)=O)C[C@@H]3O[C@H]1C[C@H](N)[C@H](O)[C@H](C)O1 here?
Its Potency is “inactive”.

Which Potency [1] does the source give for CNc1ccc([N+](=O)[O-])cc1 here?
Its Potency is “inactive”.

And the Potency [2]?
The Potency was “inactive”.

With O=C(O)c1cccc(C(F)(F)F)c1 as the compound, how does the Potency [1] read?
Its Potency is “inactive”.

Which Potency [1] does the source give for COc1c(C)c2c(c(O)c1C/C=C(\C)CCC(=O)OCCN1CCOCC1)C(=O)OC2 here?
Its Potency is “inactive”.

What about the Potency [2] of the same compound?
The Potency was “inactive”.

And the Potency [3]?
Its Potency is “inactive”.

With S=c1nccc[nH]1 as the compound, how does the Potency [1] read?
Its Potency is “inactive”.

Which Potency [1] does the source give for CCCCC(CC)CN1CN(CC(CC)CCCC)CC(C)(N)C1 (stereo not given) here?
Its Potency is “inactive”.

What about the Potency [2] of the same compound?
Its Potency is “inactive”.

And the Potency [3]?
The Potency was “inactive”.

Which Potency [1] does the source give for O=C(O)CCN(C1(C(=O)NO)CCCC1)S(=O)(=O)c1ccc(Oc2ccc(F)cc2)cc1 here?
Its Potency is “inactive”.

What about the Potency [2] of the same compound?
The Potency was “inactive”.

And the Potency [3]?
The Potency was “inactive”.

What does the source list for Cc1cc(C(C)(C)C)cc(C)c1CC1=NCCN1?
Potency [1]: inactive; Potency [2]: inactive; Potency [3]: inactive; outcome [6]: inactive; Potency [7]: inactive; outcome [8]: inactive; Potency [9]: inactive; Potency [5]: inactive; outcome [10]: inactive

For CNC(=O)c1ccccc1Sc1ccc2c(/C=C/c3ccccn3)n[nH]c2c1, which Potency [2] is on record?
Its Potency is “inactive”.

And the Potency [3]?
Its Potency is 0.188 µM (active).

Which results are given for CCCC[P+](C)(CCCC)CCCC?
Potency [1]: inactive; Potency [2]: inactive; Potency [3]: inactive

Which results are given for C1CCC(SSC2CCCCC2)CC1?
Potency [2]: inactive; Potency [3]: inactive

For CCn1c2ccccc2c2cc([N+](=O)[O-])ccc21, which Potency [2] is on record?
Its Potency is “inactive”.

What about the Potency [3] of the same compound?
The Potency was “inactive”.

Which Potency [3] does the source give for C[C@H]1NCc2cc(-c3ccc4c(=O)c(C(=O)O)cn(C5CC5)c4c3OC(F)F)ccc21 here?
The Potency was “inactive”.

For CCCCCCCCCCCCCC[N+](C)(C)C, which Potency [3] is on record?
Its Potency is “inactive”.

For Nc1ccc(NCCO)c([N+](=O)[O-])c1, which Potency [3] is on record?
Its Potency is “inactive”.

What does the source list for O=S(=O)(O)c1ccc(Nc2nc(Nc3ccc(/C=C/c4ccc(Nc5nc(Nc6ccc(S(=O)(=O)O)cc6)nc(N(CCO)CCO)n5)cc4S(=O)(=O)O)c(S(=O)(=O)O)c3)nc(N(CCO)CCO)n2)cc1?
Potency [1]: inactive; Potency [2]: inactive; Potency [3]: inactive

What does the source list for Cc1cc(C(C)(C)C)c(O)c(C)c1Cn1c(=O)n(Cc2c(C)cc(C(C)(C)C)c(O)c2C)c(=O)n(Cc2c(C)cc(C(C)(C)C)c(O)c2C)c1=O?
Potency [1]: inactive; Potency [3]: inactive

What does the source list for CC(=O)OCC=C(C)C?
Potency [1]: inactive; Potency [2]: inactive; Potency [3]: inactive
